Structures are written as SMILES.

In this test the target is Glucose transporter (Leishmania mexicana) (UniProt O61059). Nature of the test: ST_JUDE_LEISH: Cytotoxicity at 2uM final concentration against transgenic Leishmania Mexicana promastigotes LmGT2 that are glucose transport deficient and complemented with the L. Mexicana glucose transporter 2. Activity is measured by DNA content using SYBR green in vitro. The format is functional.
Usually inhibition stands for the drop in the measured response relative to a control, in per cent. For the compound `N=c1n(CCN2CCCCC2)c2ccccc2n1CC(O)c1cccc(Br)c1` (stereo not given), the inhibition came out at 3.65%.

Turning to `O=C(Nc1cc(C(F)(F)F)ccc1N1CCOCC1)C(Cl)(Cl)Cl`, the inhibition was found to be 9.48%.

On to `COc1ccccc1-c1cccc(CNC2CCN(CC3Cn4c(=O)ccc5ccc(F)c3c54)CC2)c1` (stereo not given), for which the inhibition was 54.7%.

As for `CN1CCN(c2ccc(CNc3ccc4ncc(-c5ccc(OC(F)(F)F)cc5)n4n3)cc2)CC1`, the inhibition was -1.25%.

For the compound `CC(C)CNc1nc(N)nc2ccc3c(ccn3CC(C)C)c12`, the inhibition is -0.02%.

Take `N#CCCN1CCN(Cc2cccc(-c3ccc(-c4nc5ccccc5[nH]4)cc3)c2)CC1`: the inhibition turned out to be 0.84%.

With `O=C(Nc1ccc(OC2CCN(Cc3ccccc3)CC2)c(Cl)c1)c1ccco1`, the inhibition was found to be 8.63%.

On to `Cc1cc(N(C)C)nc(Nc2ccc(NC(=O)CCc3ccccc3)cc2)n1`, for which the inhibition worked out at 2.1%.

For `Fc1ccc2[nH]ccc(=NN=Cc3ccccc3Cl)c2c1`, the inhibition came out at 1.87%.

Take `c1cc(CN2CCCCC2)cc(-c2ccc(-c3nc4ccccc4[nH]3)cc2)c1`: the inhibition is -1.06%.

On to `CCCCCCOc1ccc(C(=O)NCCCC2CCCN(CCCCCNC(=O)C=Cc3ccc(Cl)c(Cl)c3)C2)cc1` (stereo not given), for which the inhibition is 1.31%.

As for `COc1ccccc1CN1CCC(NC(=O)c2ccc(-c3ccc(N(C)C)cc3)s2)CC1`, the inhibition was determined as 8.12%.

Take `CN1CCCN(Cc2ccc(-c3ccc(NC(=O)c4ccc(Cl)cc4)cc3)cc2)CC1`: the inhibition is 50.7%.

Consider `Fc1cc(Cl)ccc1Nc1ccnc2cc(-c3ccc(CN4CCCCC4)o3)ccc12`, for which the inhibition amounted to 0.77%.

`CN(C)CCCOC(=O)c1cc2cc(-c3ccccc3)ccc2n1S(=O)(=O)Cc1ccccc1`: the inhibition amounted to 1.19%.

`Nc1nc(N)c2c(Oc3cccnc3)cccc2n1`: the inhibition is -0.57%.

As to `CC(C)(C)SC1SC(SC(C)(C)C)C(OC(=O)c2ccccc2)C(OC(=O)c2ccccc2)C1OC(=O)c1ccccc1` (stereo not given), the inhibition was -0.49%.

Consider `N=C(N)Nc1nccc(NCc2ccccc2)n1`, for which the inhibition was -0.48%.

`COc1ccc2nccc([C@@H](O)CN3CCC(NCc4ccc5nsnc5c4)CC3)c2c1`: the inhibition was -0.38%.

Consider `CN(/N=C/C=C/c1ccc(Cl)cc1)c1nc(NCCc2ccc(O)cc2)nc(N2CCNCC2)n1`, for which the inhibition is -0.16%.

For `CC(C)c1ccc(NC(=O)c2ccc(C(=O)NC3CCN(CC4CCCCC4)C3)cc2)cc1` (stereo not given), the inhibition came to 3.15%.

`N=C(N)NCC=C(c1ccccc1)c1ccccc1`: the inhibition worked out at 6.35%.

`CCC1CCc2cc(N)cc(-c3nc4c(c(C)nn4CC)c(=O)[nH]3)c2O1` (stereo not given): the inhibition was 3.42%.

Regarding `CN(C)Cc1ccc(-c2ccc3c(Nc4ccc(Oc5ccccn5)cc4)ccnc3c2)o1`, the inhibition was determined as 2.19%.

As for `Cc1cc(C(=O)CN2C(=O)NC3(CCCc4ccccc43)C2=O)c(C)n1Cc1ccc(F)cc1` (stereo not given), the inhibition amounted to 5.14%.

With `CN1CCC(NCc2ccc(-c3ccc(S(=O)(=O)NCc4ccccc4)s3)cc2)CC1`, the inhibition amounted to 4.55%.

Take `C[C@H](NC(=O)c1c(CN2CCC(NC(=O)CC(C)(C)C)CC2)c(-c2cccs2)nc2ccccc12)C1CCCCC1`: the inhibition was found to be 0.4%.

On to `COCCOc1cccc(CN2CCC(c3cc4nc(C)cc(C(F)(F)F)n4n3)C2)c1` (stereo not given), for which the inhibition is 0.83%.

Consider `O=C(NCCc1ccccc1)N(Cc1ccccc1-c1cccc(CNC2CCCC2)c1)C1CCN(Cc2ccccc2)CC1`, for which the inhibition was 6.22%.

As to `COc1ccc(-c2csc3nc(C)nc(Cl)c23)cc1OC`, the inhibition turned out to be 0.63%.

`CCCc1cc(Cc2cnc(N)nc2N)cc2c1OC(C)C2C` (stereo not given): the inhibition is 5.24%.

On to `COc1ccc(-c2cccc(NC(=O)c3cccc(C#N)c3)c2)cc1CN(C)CCN(C)C`, for which the inhibition came out at 0.48%.

Consider `CCNCc1cccc(-c2ccc3ccnc(N)c3c2)c1`, for which the inhibition was found to be 4.03%.

For the compound `COc1c(C)cc(I)cc1CNCCCNc1cc(=O)c2ccccc2[nH]1`, the inhibition was -0.84%.

`CCN(CC)CCCNC(=O)/C(=C/C=C/c1cc2cc(Cl)c(Cl)cc2[nH]1)OC`: the inhibition came to 7.84%.

Take `COc1ccc2nc3cc(Cl)ccc3c(N)c2c1`: the inhibition was 3.3%.

For the compound `CCOC(=O)C(NC(=O)Cc1ccccc1)C(C)C` (stereo not given), the inhibition is -3.14%.

As for `CC(C)(C)OC(=O)N[C@@H](Cc1ccccc1)C(=O)Nc1cccc(-c2cccc(NC(=O)[C@H](Cc3ccccc3)NC(=O)OC(C)(C)C)c2)c1`, the inhibition amounted to 0.33%.

For `Cc1ccc(C)c(CN2CCC(CNC(=O)c3cc4ccc5cccnc5c4[nH]3)CC2)c1`, the inhibition is -0.23%.

In the case of `Cc1cc(N/N=C/c2ccccc2[N+](=O)[O-])c2cc(F)ccc2n1`, the inhibition worked out at 0.94%.

Source of the values: ChEMBL document CHEMBL3433997, “St. Jude Leishmania screening dataset” (2016).
